Measured values as given in PubChem BioAssay (NCI).
The panel holds about 79,000 compounds, 15% with a hit somewhere; the sample as a whole holds those more often. Values without a mark were called inactive. The source made the active and inactive calls. Cut-off read from the data, not from the text of the source: active = growth inhibition above about 70%; inactive = the rest.

Columns and labels:
[1] = NCI Yeast Anticancer Drug Screen. Data for the rad50 strain (AID 155);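 note: 0% = growth of vehicle-only cultures of the same strain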; details: S. cerevisiae rad50 strain growth inhibition, hits give high values
Summary of the method: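 Growth of the mutant yeast was measured after compound exposure and referenced to vehicle-treated cultures.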

[2] = NCI Yeast Anticancer Drug Screen. Data for the mec2-1 strain (AID 157); details: S. cerevisiae mec2-1 strain, hits give high values
Summary of the method: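 Cells of the genetically defined mec2-1 yeast strain are incubated with test compound. Inhibition of growth is calculated against vehicle-treated controls.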

[3] = NCI Yeast Anticancer Drug Screen. Data for the sgs1 mgt1 strain (AID 161);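 note: 0% = growth of cultures given vehicle only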; details: S. cerevisiae sgs1 mgt1 strain, hits give high values
Summary of the method: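 Mutant yeast exposed to compound; growth scored against vehicle-only wells.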

[4] = NCI Yeast Anticancer Drug Screen. Data for the cln2 rad14 strain (AID 165);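 note: 0% = growth equal to vehicle treated cultures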; details: S. cerevisiae cln2 rad14 strain, hits give high values
Summary of the method: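 The screen exposed genetically defined yeast (cln2 rad14) to test compounds and scored growth inhibition relative to vehicle-treated controls.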

[5] = NCI Yeast Anticancer Drug Screen. Data for the bub3 strain (AID 167); details: S. cerevisiae bub3 mutant strain, hits give high values
Summary of the method: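 Whole-cell yeast assay. The mutant strain was incubated with compounds, and growth inhibition was determined by comparison with vehicle-treated cells.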

[6] = NCI Yeast Anticancer Drug Screen. Data for the mlh1 rad18 strain (AID 175); details: S. cerevisiae mlh1 rad18 strain growth inhibition, hits give high values
Summary of the method: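 Compound-treated yeast growth, normalised to vehicle controls. Strain bears defined DNA repair mutations.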

[7] = at 5.0 µM (retest, dose inferred, filed as 0.5)
[8] = at 50.0 µM (retest, dose inferred, filed as 5.0)

| SMILES | growth inhibition [1, 7] | growth inhibition [1, 8] | growth inhibition ([1]; at 50.0 µM) | growth inhibition [2, 7] | growth inhibition [2, 8] | growth inhibition ([2]; at 50.0 µM) | growth inhibition [3, 7] | growth inhibition [3, 8] | growth inhibition ([3]; at 50.0 µM) | growth inhibition [4, 7] | growth inhibition [4, 8] | growth inhibition ([4]; at 50.0 µM) | growth inhibition [5, 7] | growth inhibition [5, 8] | growth inhibition ([5]; at 50.0 µM) | growth inhibition [6, 7] | growth inhibition [6, 8] | growth inhibition ([6]; at 50.0 µM) |
| --- | --- | --- | --- | --- | --- | --- | --- | --- | --- | --- | --- | --- | --- | --- | --- | --- | --- | --- |
| CCCN1CCN(c2ccc([N+](=O)[O-])c3no[n+]([O-])c23)CC1 | 97% (active) | 99% (active) | 89% (active) | 97% (active) | 99% (active) | 93.3% (active) | 92% (active) | 99% (active) | 89.5% (active) | 52% | 99% (active) | 80.3% (active) | 58% | 98% (active) | 90.2% (active) | 97% (active) | 99% (active) | 88.6% (active) |
| O=C1OC(c2cccc(Cl)c2)Sc2ccccc21 (stereo not given) | 2% | 86% (active) | 51.7% | 0% | 60% | 19.4% | -12% | 56% | 36.2% | -7% | 47% | -16.7% | 26% | 94% (active) | 83.2% (active) | 0% | 78% (active) | 37.6% |
| COc1ccc(C(c2c(O)c3ccccc3oc2=O)N2CCOCC2)c(OC)c1 (stereo not given) | -4% | 3% | 33.4% | -6% | 19% | 23.1% | -4% | 4% | 35.6% | 3% | -3% | 20.3% | -2% | 0% | 69.2% | -7% | -3% | 43.4% |
| Cc1ccnc(-c2cc(C)ccn2)c1 | 6% | 96% (active) | 64% | -3% | 98% (active) | 23.1% | -4% | 57% | 57.9% | -1% | 95% (active) | -46.7% | 4% | 91% (active) | -3.15% | 7% | 98% (active) | 37.9% |
| CC(=O)Oc1ccc2ccccc2c1CN(Cc1c(OC(C)=O)ccc2ccccc12)C(C)=O | 9% | 64% | 88.8% (active) | 9% | 53% | 72.8% (active) | 4% | 84% (active) | 89.6% (active) | 3% | 88% (active) | 93.8% (active) | 3% | 80% (active) | 93.8% (active) | 11% | 85% (active) | 55% |
| O=C(c1ccc(OCC(O)CN2CCN(c3ccccc3)CC2)cc1)c1cc2ccccc2c2ccccc12 (stereo not given) | 13% | 85% (active) | 61% | 12% | 78% (active) | 82.8% (active) | 17% | 49% | 44.6% | 3% | 80% (active) | 91.5% (active) | 10% | 91% (active) | 89.3% (active) | 9% | 87% (active) | 96.2% (active) |
| COc1cc(/C=C2\CCc3ccccc3C2=O)ccc1O | -18% | 99% (active) | 89.2% (active) | -14% | 100% (active) | 92.2% (active) | -28% | 99% (active) | 88% (active) | 5% | 99% (active) | 90.8% (active) | 24% | 99% (active) | 91.5% (active) | -20% | 99% (active) | 84.3% (active) |
| CC(NNC(=S)N1CCCCCC1)c1cccnn1 (stereo not given) | 99% (active) | 99% (active) | 89% (active) | 98% (active) | 99% (active) | 93% (active) | 97% (active) | 99% (active) | 89.2% (active) | 98% (active) | 99% (active) | 90.5% (active) | 98% (active) | 99% (active) | 91.6% (active) | 99% (active) | 99% (active) | 85% (active) |
| O=C1/C(=C\c2ccc([N+](=O)[O-])o2)Oc2cc(O)ccc21 | 97% (active) | 96% (active) | 95.2% (active) | 97% (active) | 97% (active) | 91.8% (active) | 96% (active) | 96% (active) | 95.7% (active) | 98% (active) | 98% (active) | 93.6% (active) | 75% (active) | 90% (active) | 41.5% | 97% (active) | 98% (active) | 95.7% (active) |
| CCOC(=O)N1C=CC(=C2C(=C3C=CN(C(=O)OCC)C=C3)C(=C3C=CN(C(=O)OCC)C=C3)C2=C2C=CN(C(=O)OCC)C=C2)C=C1 | 55% | 95% (active) | 95.9% (active) | -4% | 57% | 75.3% (active) | -4% | 60% | 65.8% | -3% | 52% | -0.55% | -4% | 47% | 54.1% | 1% | 58% | 85.7% (active) |
| CC(=O)c1cc(I)c(O)c2ncccc12 | 96% (active) | 99% (active) | 90.3% (active) | 93% (active) | 99% (active) | 92.5% (active) | 29% | 98% (active) | 93% (active) | 69% | 96% (active) | 88.8% (active) | 28% | 95% (active) | 89.5% (active) | 100% (active) | 100% (active) | 87.9% (active) |
| Cc1cc2c(C(C)C)c(O)c(O)c3coc(/c1=c1/c(C)cc4c(C(C)C)c(=O)c(=O)c5coc1c45)c32 | -1% | 97% (active) | 98.9% (active) | 23% | 99% (active) | 99.2% (active) | 25% | 99% (active) | 99% (active) | -25% | 98% (active) | 98.8% (active) | -3% | 97% (active) | 98.5% (active) | 29% | 98% (active) | 99.2% (active) |
| Cc1cc(C2c3ccccc3-c3ccccc32)cc(C)c1O | 9% | 7% | 98.3% (active) | 4% | 5% | 98.6% (active) | 4% | 8% | 98.8% (active) | -1% | -9% | 97.3% (active) | -1% | 8% | 97.2% (active) | 7% | 18% | 98.5% (active) |
| CCN(CC)C(=S)N/N=C/c1cc(OC)ccc1O | -15% | 65% | 69.9% | -43% | 93% (active) | 73.2% (active) | -33% | 95% (active) | 62.4% | -6% | 62% | 53.5% | -38% | 84% (active) | 61.5% | -30% | 78% (active) | 26.6% |
| CCN(CC)c1ccc(N=Nc2ccc(-c3nc4ccc[n+](C)c4s3)cc2)cc1 | 99% (active) | 99% (active) | 89.6% (active) | 99% (active) | 99% (active) | 88.8% (active) | 99% (active) | 99% (active) | 88.2% (active) | 100% (active) | 100% (active) | 88.2% (active) | 99% (active) | 99% (active) | 91.1% (active) | 99% (active) | 99% (active) | 88.8% (active) |
| Cc1c(N=Nc2ccccc2Cl)c(-c2ccccc2)nn1C(=S)S | 16% | 90% (active) | 96.2% (active) | -1% | 91% (active) | 98.2% (active) | 4% | 95% (active) | 97.8% (active) | -2% | 92% (active) | 97.3% (active) | -3% | 85% (active) | 97.3% (active) | -2% | 93% (active) | 97.8% (active) |
| O=[N+]([O-])c1ccc(C(Br)(Br)c2ccc([N+](=O)[O-])cc2)cc1 | 99% (active) | 99% (active) | 99.7% (active) | 97% (active) | 100% (active) | 99.7% (active) | 100% (active) | 100% (active) | 99.8% (active) | 95% (active) | 99% (active) | 99.3% (active) | 80% (active) | 99% (active) | 99.5% (active) | 93% (active) | 99% (active) | 99.5% (active) |
| CCCC(C)C/C(C)=C\C(C)(C)C1CC(=O)N(CC)C1=O (stereo not given) | -3% | 90% (active) | 20.3% | -1% | 89% (active) | 80.7% (active) | -3% | 54% | 72.7% (active) | 4% | 92% (active) | 83.8% (active) | 4% | 95% (active) | 70.9% (active) | -3% | 98% (active) | 60.9% |
| O=C1NC(O)c2cccc(Cl)c2O1 (stereo not given) | 52% | 99% (active) | 88.8% (active) | 22% | 99% (active) | 92.2% (active) | 17% | 99% (active) | 83.3% (active) | 5% | 99% (active) | 97.8% (active) | 15% | 98% (active) | 94.8% (active) | 28% | 99% (active) | 98.3% (active) |
| COC1/C=C/OC2(C)Oc3c(C)c(O)c4c5c(cc(O)c4c3C2=O)N=C(O5)/C(C)=C\C=C\C(C)C(O)C(C)C(O)C(C)C(OC(C)=O)C1C (stereo not given) | 5% | 99% (active) | 55.2% | -71% | 99% (active) | 60% | -60% | 96% (active) | 53.6% | 28% | 99% (active) | 53.5% | 3% | 99% (active) | 48.5% | 4% | 98% (active) | 60.6% |
